In experiment [1] the target is Sphingosine kinase 1 (Homo sapiens) (UniProt Q9NYA1). Conditions: at 1 µM.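 Note: mean SPHK1 inhibition value reported from the GSK PKIS kinase panel screen.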
The target of experiment [2] is T1, Sphingosine kinase 2 (Homo sapiens) (UniProt Q9NRA0).
T1 sequence (whole entry): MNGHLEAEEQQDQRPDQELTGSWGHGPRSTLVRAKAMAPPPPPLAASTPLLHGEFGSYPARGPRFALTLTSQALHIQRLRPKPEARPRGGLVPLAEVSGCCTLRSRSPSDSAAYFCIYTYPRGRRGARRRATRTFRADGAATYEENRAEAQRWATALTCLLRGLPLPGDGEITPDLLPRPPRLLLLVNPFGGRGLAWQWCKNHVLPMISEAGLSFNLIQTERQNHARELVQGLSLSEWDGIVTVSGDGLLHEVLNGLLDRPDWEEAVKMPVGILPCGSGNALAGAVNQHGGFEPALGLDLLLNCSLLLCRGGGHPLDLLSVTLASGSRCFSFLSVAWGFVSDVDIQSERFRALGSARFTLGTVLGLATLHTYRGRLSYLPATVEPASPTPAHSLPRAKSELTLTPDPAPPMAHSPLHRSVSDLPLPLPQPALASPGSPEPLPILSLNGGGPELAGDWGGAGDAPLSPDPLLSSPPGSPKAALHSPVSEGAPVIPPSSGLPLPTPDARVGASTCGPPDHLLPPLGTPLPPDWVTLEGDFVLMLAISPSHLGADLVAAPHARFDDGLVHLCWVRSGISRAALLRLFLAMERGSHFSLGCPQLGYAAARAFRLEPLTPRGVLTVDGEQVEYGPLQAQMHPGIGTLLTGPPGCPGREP
Conditions: at 0.1 µM.

Experiment [3] concerns the target T1, Sphingosine kinase 2 (Homo sapiens). Conditions: at 1 µM.
The target of experiment [4] is Casein kinase II subunit alpha (Homo sapiens) (UniProt P68400). Particulars: at 0.1 µM.
Experiment [5] has the same target. Particulars: at 1 µM.
Experiment [6] deals with T2, Inhibitor of nuclear factor kappa-B kinase subunit alpha (Homo sapiens) (UniProt O15111).
T2 sequence (whole entry): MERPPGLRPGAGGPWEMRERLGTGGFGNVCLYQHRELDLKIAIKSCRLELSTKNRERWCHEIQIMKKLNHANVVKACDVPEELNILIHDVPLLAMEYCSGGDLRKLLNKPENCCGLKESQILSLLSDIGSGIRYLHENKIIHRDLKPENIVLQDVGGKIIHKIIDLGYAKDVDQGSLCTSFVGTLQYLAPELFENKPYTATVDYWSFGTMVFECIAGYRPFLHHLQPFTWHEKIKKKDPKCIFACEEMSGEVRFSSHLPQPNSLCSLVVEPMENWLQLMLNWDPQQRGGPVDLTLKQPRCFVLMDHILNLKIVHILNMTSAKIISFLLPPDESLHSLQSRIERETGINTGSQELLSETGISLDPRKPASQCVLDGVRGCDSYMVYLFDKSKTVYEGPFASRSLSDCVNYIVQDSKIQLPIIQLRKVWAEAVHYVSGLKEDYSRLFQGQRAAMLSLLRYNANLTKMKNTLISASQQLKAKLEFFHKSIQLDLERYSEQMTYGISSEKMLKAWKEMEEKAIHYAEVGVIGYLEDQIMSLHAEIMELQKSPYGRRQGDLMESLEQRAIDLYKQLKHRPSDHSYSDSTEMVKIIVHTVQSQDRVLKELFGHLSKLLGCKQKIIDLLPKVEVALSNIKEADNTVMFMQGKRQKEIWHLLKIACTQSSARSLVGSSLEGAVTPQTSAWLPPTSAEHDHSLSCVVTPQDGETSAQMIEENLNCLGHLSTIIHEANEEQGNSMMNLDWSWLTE
Particulars: at 0.1 µM.

The target of experiment [7] is T2, Inhibitor of nuclear factor kappa-B kinase subunit alpha (Homo sapiens). Conditions: at 1 µM.
Experiment [8] concerns the target T3, Inhibitor of nuclear factor kappa-B kinase subunit beta (Homo sapiens) (UniProt O14920).
T3 sequence (whole entry): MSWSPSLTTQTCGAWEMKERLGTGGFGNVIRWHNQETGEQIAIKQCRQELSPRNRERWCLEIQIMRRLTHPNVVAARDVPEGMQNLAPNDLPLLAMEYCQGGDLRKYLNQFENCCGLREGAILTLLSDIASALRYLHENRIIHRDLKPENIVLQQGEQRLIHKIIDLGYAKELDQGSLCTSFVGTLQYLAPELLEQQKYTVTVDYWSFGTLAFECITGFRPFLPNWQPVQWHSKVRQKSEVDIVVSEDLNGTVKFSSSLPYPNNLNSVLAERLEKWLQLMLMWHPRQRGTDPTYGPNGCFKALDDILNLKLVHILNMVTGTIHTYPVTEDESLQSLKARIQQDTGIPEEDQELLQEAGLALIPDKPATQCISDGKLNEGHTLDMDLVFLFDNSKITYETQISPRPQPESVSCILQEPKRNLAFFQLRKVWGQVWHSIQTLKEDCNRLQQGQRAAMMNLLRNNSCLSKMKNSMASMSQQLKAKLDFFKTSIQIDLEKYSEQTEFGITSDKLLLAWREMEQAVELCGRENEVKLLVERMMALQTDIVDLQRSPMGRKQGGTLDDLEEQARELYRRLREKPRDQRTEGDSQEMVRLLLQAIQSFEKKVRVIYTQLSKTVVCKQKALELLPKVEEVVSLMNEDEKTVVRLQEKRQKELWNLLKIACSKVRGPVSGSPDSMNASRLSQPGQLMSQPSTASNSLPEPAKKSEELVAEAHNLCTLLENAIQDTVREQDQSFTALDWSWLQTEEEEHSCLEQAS
Conditions: at 0.1 µM.

The target in experiment [9] is T3, Inhibitor of nuclear factor kappa-B kinase subunit beta (Homo sapiens). Conditions: at 1 µM.
The target in experiment [10] is T4, Inhibitor of nuclear factor kappa-B kinase subunit epsilon (Homo sapiens) (UniProt Q14164).
T4 sequence (whole entry): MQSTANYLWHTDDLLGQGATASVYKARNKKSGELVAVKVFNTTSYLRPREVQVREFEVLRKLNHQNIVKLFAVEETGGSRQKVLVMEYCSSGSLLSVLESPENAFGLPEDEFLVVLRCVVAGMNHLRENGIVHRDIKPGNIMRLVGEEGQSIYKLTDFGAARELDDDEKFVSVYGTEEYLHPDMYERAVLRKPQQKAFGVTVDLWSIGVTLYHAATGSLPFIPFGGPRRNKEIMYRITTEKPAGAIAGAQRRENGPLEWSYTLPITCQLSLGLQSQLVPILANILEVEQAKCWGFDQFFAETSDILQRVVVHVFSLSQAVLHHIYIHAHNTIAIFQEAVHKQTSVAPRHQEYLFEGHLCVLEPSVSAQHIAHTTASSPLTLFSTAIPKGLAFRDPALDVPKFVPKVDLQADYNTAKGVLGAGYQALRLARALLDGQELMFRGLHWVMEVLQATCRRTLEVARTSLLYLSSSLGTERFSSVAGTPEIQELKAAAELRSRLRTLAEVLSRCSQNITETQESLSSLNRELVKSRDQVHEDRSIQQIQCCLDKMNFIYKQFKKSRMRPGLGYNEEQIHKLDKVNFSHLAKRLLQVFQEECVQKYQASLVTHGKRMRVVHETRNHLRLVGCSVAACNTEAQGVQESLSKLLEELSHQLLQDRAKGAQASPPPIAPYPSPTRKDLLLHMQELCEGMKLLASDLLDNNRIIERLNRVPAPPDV
Conditions: at 0.1 µM.

The target in experiment [11] is T4, Inhibitor of nuclear factor kappa-B kinase subunit epsilon (Homo sapiens). Conditions: at 1 µM.
In experiment [12] the target is T5, Serine/threonine-protein kinase Nek1 (Homo sapiens) (UniProt Q96PY6).
T5 sequence (whole entry): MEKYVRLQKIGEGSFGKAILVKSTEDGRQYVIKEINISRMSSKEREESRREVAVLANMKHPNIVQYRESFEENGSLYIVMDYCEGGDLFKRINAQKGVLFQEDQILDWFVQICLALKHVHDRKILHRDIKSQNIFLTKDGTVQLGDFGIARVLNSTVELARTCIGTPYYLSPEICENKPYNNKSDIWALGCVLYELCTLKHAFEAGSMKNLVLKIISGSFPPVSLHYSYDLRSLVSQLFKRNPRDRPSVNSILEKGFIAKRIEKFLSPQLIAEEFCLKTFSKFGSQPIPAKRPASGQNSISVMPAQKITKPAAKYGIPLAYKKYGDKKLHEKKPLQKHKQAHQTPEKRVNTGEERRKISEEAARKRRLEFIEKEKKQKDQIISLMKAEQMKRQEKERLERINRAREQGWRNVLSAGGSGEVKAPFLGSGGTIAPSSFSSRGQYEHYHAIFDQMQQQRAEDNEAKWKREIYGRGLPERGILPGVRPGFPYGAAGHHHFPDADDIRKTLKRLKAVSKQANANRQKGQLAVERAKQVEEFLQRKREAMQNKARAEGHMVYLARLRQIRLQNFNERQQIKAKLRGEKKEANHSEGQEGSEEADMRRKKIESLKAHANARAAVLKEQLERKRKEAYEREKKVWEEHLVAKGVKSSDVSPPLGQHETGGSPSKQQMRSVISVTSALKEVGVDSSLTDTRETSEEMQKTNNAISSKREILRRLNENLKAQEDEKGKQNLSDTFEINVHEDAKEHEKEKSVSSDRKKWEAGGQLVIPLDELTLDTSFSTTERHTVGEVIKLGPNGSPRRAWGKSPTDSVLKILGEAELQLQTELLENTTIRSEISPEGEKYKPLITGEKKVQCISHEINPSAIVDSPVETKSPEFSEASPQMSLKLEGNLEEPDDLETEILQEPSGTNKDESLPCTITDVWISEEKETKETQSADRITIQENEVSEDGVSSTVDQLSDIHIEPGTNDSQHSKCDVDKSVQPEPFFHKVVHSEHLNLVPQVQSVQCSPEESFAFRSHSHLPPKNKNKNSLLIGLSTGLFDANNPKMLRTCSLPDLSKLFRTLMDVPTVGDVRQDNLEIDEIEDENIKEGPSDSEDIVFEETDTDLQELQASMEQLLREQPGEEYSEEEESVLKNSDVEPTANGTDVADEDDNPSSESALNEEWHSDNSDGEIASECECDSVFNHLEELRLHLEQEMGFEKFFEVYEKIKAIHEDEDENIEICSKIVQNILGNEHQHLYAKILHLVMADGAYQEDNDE
Particulars: at 0.1 µM.

Experiment [13] has as its target T5, Serine/threonine-protein kinase Nek1 (Homo sapiens). Particulars: at 1 µM.
Experiment [14] has as its target T6, Serine/threonine-protein kinase Nek2 (Homo sapiens) (UniProt P51955).
T6 sequence (whole entry): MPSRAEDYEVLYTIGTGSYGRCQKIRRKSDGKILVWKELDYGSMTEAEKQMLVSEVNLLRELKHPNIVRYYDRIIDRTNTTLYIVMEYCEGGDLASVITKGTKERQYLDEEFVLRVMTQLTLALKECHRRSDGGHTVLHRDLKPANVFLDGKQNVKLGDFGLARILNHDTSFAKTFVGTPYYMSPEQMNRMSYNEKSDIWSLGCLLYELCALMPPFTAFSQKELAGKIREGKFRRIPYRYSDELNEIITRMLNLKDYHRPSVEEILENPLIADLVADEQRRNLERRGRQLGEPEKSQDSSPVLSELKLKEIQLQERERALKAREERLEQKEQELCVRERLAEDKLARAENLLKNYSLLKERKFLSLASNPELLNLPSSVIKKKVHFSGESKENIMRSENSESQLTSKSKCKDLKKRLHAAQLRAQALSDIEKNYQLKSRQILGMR
Conditions: at 0.1 µM.

The target in experiment [15] is T6, Serine/threonine-protein kinase Nek2 (Homo sapiens). Particulars: at 1 µM.
The target of experiment [16] is Serine/threonine-protein kinase Nek6 (Homo sapiens) (UniProt Q9HC98). Conditions: at 0.1 µM.
Experiment [17] shares this target. Conditions: at 1 µM.
The target in experiment [18] is Serine/threonine-protein kinase Nek7 (Homo sapiens) (UniProt Q8TDX7). Particulars: at 0.1 µM.
Experiment [19] has the same target. Particulars: at 1 µM.
The target in experiment [20] is T7, Serine/threonine-protein kinase Nek9 (Homo sapiens) (UniProt Q8TD19).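 Note: reported value is the mean percent inhibition of NEK9.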
T7 sequence (whole entry): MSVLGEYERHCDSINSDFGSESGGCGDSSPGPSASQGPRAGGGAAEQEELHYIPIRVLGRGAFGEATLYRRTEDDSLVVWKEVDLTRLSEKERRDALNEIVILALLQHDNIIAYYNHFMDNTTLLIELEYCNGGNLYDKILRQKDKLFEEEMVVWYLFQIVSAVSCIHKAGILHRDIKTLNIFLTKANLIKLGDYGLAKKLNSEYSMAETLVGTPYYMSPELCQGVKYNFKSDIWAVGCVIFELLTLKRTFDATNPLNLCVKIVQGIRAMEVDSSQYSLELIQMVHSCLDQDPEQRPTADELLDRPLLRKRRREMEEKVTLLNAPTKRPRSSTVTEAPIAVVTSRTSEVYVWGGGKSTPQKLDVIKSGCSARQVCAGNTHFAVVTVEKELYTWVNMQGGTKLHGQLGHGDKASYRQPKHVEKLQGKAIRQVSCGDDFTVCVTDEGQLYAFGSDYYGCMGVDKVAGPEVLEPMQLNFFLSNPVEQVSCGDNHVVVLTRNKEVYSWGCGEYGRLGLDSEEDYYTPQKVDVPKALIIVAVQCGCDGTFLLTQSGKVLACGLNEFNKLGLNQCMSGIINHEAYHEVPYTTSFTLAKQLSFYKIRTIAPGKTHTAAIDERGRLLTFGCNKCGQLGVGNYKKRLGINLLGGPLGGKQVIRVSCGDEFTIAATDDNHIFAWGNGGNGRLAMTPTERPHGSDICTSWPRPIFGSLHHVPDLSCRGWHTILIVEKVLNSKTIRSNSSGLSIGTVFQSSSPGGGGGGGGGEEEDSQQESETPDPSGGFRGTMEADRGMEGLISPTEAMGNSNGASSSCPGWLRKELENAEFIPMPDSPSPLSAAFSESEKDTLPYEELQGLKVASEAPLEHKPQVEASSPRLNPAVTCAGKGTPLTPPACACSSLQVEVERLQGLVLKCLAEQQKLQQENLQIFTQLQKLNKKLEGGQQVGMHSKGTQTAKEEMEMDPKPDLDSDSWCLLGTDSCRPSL
Conditions: at 0.1 µM.

Chain of Casein kinase II subunit alpha (Homo sapiens) (P68400 whole entry, looked up): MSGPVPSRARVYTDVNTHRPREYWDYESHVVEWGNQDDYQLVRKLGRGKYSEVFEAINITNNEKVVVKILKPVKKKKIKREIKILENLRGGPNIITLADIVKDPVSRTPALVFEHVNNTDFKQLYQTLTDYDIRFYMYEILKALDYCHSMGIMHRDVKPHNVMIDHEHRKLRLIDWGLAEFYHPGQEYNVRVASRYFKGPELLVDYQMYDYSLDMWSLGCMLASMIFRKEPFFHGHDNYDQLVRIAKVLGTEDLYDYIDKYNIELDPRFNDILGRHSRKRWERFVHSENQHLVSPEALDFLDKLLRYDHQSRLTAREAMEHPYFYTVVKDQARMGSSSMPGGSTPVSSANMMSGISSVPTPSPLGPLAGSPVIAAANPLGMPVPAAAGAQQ
Chain of Serine/threonine-protein kinase Nek6 (Homo sapiens) (Q9HC98 whole entry): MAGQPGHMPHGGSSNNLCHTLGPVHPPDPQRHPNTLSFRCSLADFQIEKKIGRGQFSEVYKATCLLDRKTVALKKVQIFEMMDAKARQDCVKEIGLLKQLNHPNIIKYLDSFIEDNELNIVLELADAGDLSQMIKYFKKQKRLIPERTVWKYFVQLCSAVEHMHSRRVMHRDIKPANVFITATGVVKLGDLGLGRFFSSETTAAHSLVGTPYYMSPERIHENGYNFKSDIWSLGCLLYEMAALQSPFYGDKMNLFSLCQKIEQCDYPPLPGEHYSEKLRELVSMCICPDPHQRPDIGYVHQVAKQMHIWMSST
Chain of Serine/threonine-protein kinase Nek7 (Homo sapiens) (Q8TDX7 whole entry, looked up): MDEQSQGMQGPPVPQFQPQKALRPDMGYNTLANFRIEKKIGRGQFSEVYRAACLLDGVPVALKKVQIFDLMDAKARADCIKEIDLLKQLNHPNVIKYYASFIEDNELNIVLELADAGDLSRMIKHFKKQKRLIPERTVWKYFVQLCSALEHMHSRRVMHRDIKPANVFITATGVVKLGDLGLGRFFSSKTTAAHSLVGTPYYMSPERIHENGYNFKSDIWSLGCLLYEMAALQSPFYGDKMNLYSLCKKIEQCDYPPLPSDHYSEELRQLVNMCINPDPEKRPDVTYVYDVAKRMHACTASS
Chain of Sphingosine kinase 1 (Homo sapiens) (Q9NYA1 whole entry): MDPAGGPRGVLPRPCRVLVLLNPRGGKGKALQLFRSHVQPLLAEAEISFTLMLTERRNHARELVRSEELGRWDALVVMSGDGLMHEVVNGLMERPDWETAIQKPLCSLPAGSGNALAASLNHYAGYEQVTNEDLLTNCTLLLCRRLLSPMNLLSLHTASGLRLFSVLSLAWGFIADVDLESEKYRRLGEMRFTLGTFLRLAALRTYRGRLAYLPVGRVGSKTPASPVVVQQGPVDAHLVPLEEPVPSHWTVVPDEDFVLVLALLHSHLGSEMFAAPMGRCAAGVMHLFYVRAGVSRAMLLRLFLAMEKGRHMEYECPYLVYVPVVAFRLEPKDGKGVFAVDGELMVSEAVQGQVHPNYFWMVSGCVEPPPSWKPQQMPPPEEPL

`NS(=O)(=O)c1ccc(N/N=C2\C(=O)Nc3ccc(C(=O)NCc4ccncc4)cc32)cc1`: the inhibition (in general, the drop in the measured response relative to a control, in per cent) was 0.35% in experiment [1]; 2.9% in [2]; -0.04% in experiment [3]; 4.7% in experiment [4]; 13.1% in experiment [5]; 2.72% in experiment [6]. For the same compound, the inhibition in experiment [7] came to 0.67%; in experiment [8] it was 5.86%; in experiment [9] it was 5.23%; in experiment [10], 14.4%; in experiment [11] it was 49.1%; in experiment [12] it was 1.96%. Further, the inhibition in [13] turned out to be 4.03%; in experiment [14], 4.39%; in experiment [15] it was 3.78%; in experiment [16] it was 3.86%; in [17] it was 5.08%; in experiment [18], 3.8%. Also, the inhibition in [19] worked out at 4.4%; in [20], 9.13%.

The values are drawn from ChEMBL document CHEMBL1961873, “Compounds: GSK PKIS; Assays: Nanosyn kinase panel” (2012).
